Screens (PubChem BioAssay)
NALP1 inh = NALP1 inhibition; S. cerevisiae NALP1/ASC/caspase-1 growth, X-gal OD620, 72 h; inhibition, % at 10 µM; 0.61% of 280,000 active; AID 2071; in the data active means inhibition mostly above about 24%, no sharp cut-off; inactive means mostly below about 32%
CHT PAM = allosterically activates the human high affinity choline transporter; CHT-expressing cells, membrane potential dye, choline EC20; stronger effect = higher value; LV-AA mutant CHT in HEK293 cells; B-score at 10 µM; 0.49% of 310,000 active;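 active means initial fluorescence not abnormally high and integrated response B-score, plate-corrected, over 3 SD above library mean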
Target sequence (Q9GZV3 whole entry, looked up): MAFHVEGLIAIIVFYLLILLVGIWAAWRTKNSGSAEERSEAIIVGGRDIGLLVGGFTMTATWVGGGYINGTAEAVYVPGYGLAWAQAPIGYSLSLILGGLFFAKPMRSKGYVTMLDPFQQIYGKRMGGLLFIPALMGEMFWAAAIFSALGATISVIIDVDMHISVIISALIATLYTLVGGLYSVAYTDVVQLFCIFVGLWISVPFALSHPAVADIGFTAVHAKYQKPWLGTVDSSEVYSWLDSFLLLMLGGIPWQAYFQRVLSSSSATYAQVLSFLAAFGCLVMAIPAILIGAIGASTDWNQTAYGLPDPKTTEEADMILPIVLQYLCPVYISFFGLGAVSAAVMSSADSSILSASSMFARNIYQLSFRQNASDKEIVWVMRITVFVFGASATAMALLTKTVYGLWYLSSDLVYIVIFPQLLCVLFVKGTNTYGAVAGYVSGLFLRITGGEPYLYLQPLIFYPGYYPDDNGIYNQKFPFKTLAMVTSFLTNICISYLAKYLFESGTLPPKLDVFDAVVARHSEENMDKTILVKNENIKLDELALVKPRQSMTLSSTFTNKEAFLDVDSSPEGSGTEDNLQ
SUMO Mot1 rescue = inhibitors of SUMOylation pathway: yeast Mot1-301 growth rescue; S. cerevisiae Mot1-301 growth rescue, ATP luminescence, 38.5C; percent above DMSO median, 100 means doubled; growth rescue, % at 18.8 µM; 1% of 320,000 active; AID 2716;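 active means every valid replicate shows activation above 250% relative to neutral control wells; inactive means the rest, any valid replicate at or below 250%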;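 further: OY570 slx delta 5 strain wells were the positive control but not used for scaling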
A1 inh = inhibitors of the anti-apoptotic protein A1, read as caspase activation | MEF A1-2A-BIM cells, Caspase-Glo 3/7 luminescence, 3 h; percent of clofoctol response, vehicle zero | caspase activation, % (concentration not given with the values) | 0.066% of 330,000 active | AID 2462;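 active means over half of replicate activation scores above 10%, or exactly half above 10 with the replicate mean above 10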
CHT inh = inhibitors of human choline transporter CHT; CHT-expressing cells, membrane potential dye, choline response; stronger effect = lower value; B-score at 10 µM; 0.86% of 310,000 active; Q9GZV3;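 active means B-score over 3 SD under the library average, and starting fluorescence ratio not unusually high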;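 further: choline stimulus applied at its EC90 after an EC20 pre-addition; B-score computed on integrated fluorescence ratio after choline addition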
NLRP3 yeast inh = NALP3 inhibition in yeast. AID 2825. inhibition, % at 10 µM. 0.39% of 330,000 active. Yeast reconstituted NLRP3/ASC/caspase-1, beta-gal luminescence, 24 h;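 active means inhibition of 50% or more; inactive means inhibition below 50%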;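 further: plate controls were induced DMSO wells for no effect and uninduced yeast grown without galactose for full effect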
Yeast Mot1 SUMO = SUMO pathway inhibitors in yeast Mot1-301 growth; shares compounds with SUMO Mot1 rescue; S. cerevisiae Mot1-301 galactose growth, ATP luminescence, 24 h; -100 = growth of slx-deleted rescue strain; growth activity, percent, % at 42 µM; 2,300 tested, under 10 active; AID 493004;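 active means Signal drops as the depositor expects, and the fitted half-maximal dose is no more than ten times the top valid tested dose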;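 further: more negative values mean stronger growth rescue toward the control strain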
* = called active by the depositor; i = inactive; x = no result given; + = active, no number. Most compounds without a hit are left out; they make up all but 3% or so of the library.

SMILES	NALP1 inh	CHT PAM	SUMO Mot1 rescue	A1 inh	CHT inh	NLRP3 yeast inh	Yeast Mot1 SUMO
O=C(Nc1ccccc1C(=O)Nc1ccccn1)c1ccc([N+](=O)[O-])cc1	21	i	-14	-1	i	20	x
COc1ccc(NC(=O)C=C(C)C)cc1Cl	15	i	-14	-9	i	48	x
COc1ccc(CN2CCN(C(=O)c3cc(-c4cccnc4)nc4ccc(Cl)cc34)CC2)c(OC)c1OC	-23	i	510*	0	i	28	0
CN(C(=O)COC(=O)c1cc2c(s1)CCCCC2)C1CCS(=O)(=O)C1 (centres undefined)	20	i	4	1	i	20	x
CCOC(=O)C1ON2CCCCC2C1(O)C(F)(F)F (centres undefined)	2	i	528*	1	i	6	1
O=C(CCNC(=O)c1ccc(Br)cc1)NCc1ccccc1F	x	i	812*	0	i	8	-1
Cc1ccc(/C=C/C(=O)c2ccc([N+](=O)[O-])o2)cc1	x	i	+	7.9*	i	14	0
C=CCN(C(=O)CNC(=O)c1ccco1)C(C(=O)NC1CCCCC1)c1ccccc1 (centres undefined)	5	i	737*	2	i	1	0
COc1ccc(C(C)NC(=O)c2ccc(Br)cc2)cc1OC (centres undefined)	30	i	-9	-1	i	-8	x
CCC(C)NC(=S)Nc1ccc2nc(N3CCOCC3)cc(C)c2c1 (centres undefined)	-14	i	157	0	i	22	x
O=C1CCc2cc(S(=O)(=O)N3CCC(C(=O)NC4CCCc5ccccc54)CC3)ccc2N1 (centres undefined)	-26	i	-18	0	i	12	x
O=C(Nc1cccnc1Cl)c1cc2ccccc2o1	3	i	567*	-8	i	25	0
COC(=O)Cn1c2c(c3cc(C)ccc31)CCCC2	15	i	-2	0	i	-2	x
CC(=O)c1ccc(OCCCC(=O)NCCc2ccc(C(F)(F)F)cc2)cc1	9	i	8	0	i	6	x
CC(C)(C)C1c2[nH]c3ccccc3c2CCN1Cc1cccc(OCCO)c1 (centres undefined)	3	i	710*	0	i	12	0
COc1ccc(CN(C)C(=O)C2CCN(S(=O)(=O)c3cccs3)CC2)cc1F	x	x	-1	0	x	2	x
O=C(NCc1ccccc1Cl)c1ccc2c(c1)OCO2	20	i	650*	1	i	23	-1
O=C(Nc1ccc2ccccc2c1)N1CCCN(CCOc2ccccc2)CC1	10	i	425*	0	i	10	0
CCN(Cc1nc2cc(Cl)ccc2c(=O)[nH]1)C(=O)CN1C(=O)NC2(CCCCC2C)C1=O (centres undefined)	x	x	x	x	x	17	x
Cc1nc(C(=O)NNC(=O)c2c(-c3c(Cl)cccc3Cl)noc2C)cs1	x	i	-14	0	i	8	x
COc1ccccc1CNC(=O)CCC(=O)Nc1nnc(C(C)C)s1	-2	i	928*	x	i	-4	0
Cn1c(=O)c2c(nc(CN3CCOCC3)n2CCCc2ccccc2)n(C)c1=O	-138	i	186	-1	i	-3	x
Cc1ccc(O)c(C(=O)CC(=O)c2cccc(F)c2)c1	1	i	538*	-1	i	16	-1
CCc1ccc(S(=O)(=O)NCC2(N3CCOCC3)CCCCC2)cc1	x	x	20	-1	x	-1	x
COc1ccc(NC(=O)Nc2ccccc2C(=O)N2CCCC2)cc1	-8	i	739*	-2	i	11	0
COC(=O)NNC(=O)COc1cc(C)ccc1C	30	i	-1	1	i	15	x
COCCCNCC(O)COc1cccc2[nH]c(C)cc12 (centres undefined)	21	i	773*	0	i	11	0
CCc1nccn1CCC(=O)NC1CC(C)(C)Cc2c1cnn2-c1cccc(F)c1 (centres undefined)	15	i	-9	0	i	-3	x
O=C1C=C(c2ccccc2)C(=O)N1Nc1ccccc1	-1	i	215	0	i	41	x
